Shown are actives, neighbours in structure and some others; about 11% of the full set was active somewhere.
HP1b chromo inh – HTS for Inhibitors of HP1-beta Chromodomain Interactions with Methylated Histone Tails | AlphaScreen HP1-beta / biotin-H3K9me3 peptide binding | Potency, µM (highest dose often 114 µM), actives largely listed as inhibitors | actives 0.56% (n = 390,000) | AID 540317, 2011; further: nearly all actives have a fitted effect of over 70% in size
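AlphaScreen: HP1-beta (50 nM) preformed 30 min with biotin-H3(1-18)K9me3 peptide (50 nM) in PBS pH 7.4, 0.01% Tween-20. Compound added for 30 min at RT, then streptavidin donor/nickel chelate acceptor beads (10 ug/mL) for 30 min.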
G9a inh-1 – qHTS Assay for Inhibitors of Histone Lysine Methyltransferase G9a; actives 8.8% (n = 350,000); G9a H3K9 monomethylation, AlphaScreen, 2 h; Potency, µM (top dose mostly 102 µM), hits mostly inhibitors; Histone-lysine N-methyltransferase EHMT2 (Homo sapiens), Q96KQ7; further: nearly all actives have a fitted effect of over 75% in size
Target sequence (Q96KQ7 913-1193 limits assumed): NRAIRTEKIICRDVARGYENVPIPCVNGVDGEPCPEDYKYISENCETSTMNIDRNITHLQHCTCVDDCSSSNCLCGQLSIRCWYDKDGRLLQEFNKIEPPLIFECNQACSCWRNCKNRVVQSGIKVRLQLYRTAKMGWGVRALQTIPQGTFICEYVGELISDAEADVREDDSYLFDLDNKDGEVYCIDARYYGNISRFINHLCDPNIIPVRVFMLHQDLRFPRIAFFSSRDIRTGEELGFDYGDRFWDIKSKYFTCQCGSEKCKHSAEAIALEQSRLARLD
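Using a bead-based AlphaScreen, monomethylated H3K9 product from 2 h room-temperature reactions (G9a 20 nM, peptide 500 nM, SAM 20 uM) was detected with 0.5 ug/mL rabbit anti-H3K9me1 antibody.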
BAZ2B block – qHTS Assay for Inhibitors of BAZ2B. AlphaScreen BAZ2B-H3K14Ac peptide displacement. Bromodomain adjacent to zinc finger domain protein 2B (Homo sapiens), Q9UIF8. actives 4.4% (n = 360,000). Potency, µM (doses to about 114 µM), most hits filed as inhibitors. AID 504333, 2011; further: nearly all actives have a fitted effect of over 60% in size
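AlphaScreen luminescence quantifies BAZ2B engagement of H3K14Ac peptide; the protein and biotinylated peptide are both at 50 nM final, buffer PBS pH 7.4 with 0.01% Tween-20, all steps at room temperature.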
L3MBTL1 block – qHTS Assay for the Inhibitors of L3MBTL1; AID 485360, 2010; actives 0.66% (n = 230,000); AlphaScreen L3MBTL1–H3K9me1 peptide binding; Lethal(3)malignant brain tumor-like protein 1 (Homo sapiens), Q9Y468; Potency, µM (series often up to 57.1 µM), hits mostly inhibitors; further: nearly all actives have a fitted effect of over 60% in size
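Displacement of a biotinylated histone H3(1-15) peptide monomethylated at Lys9 (75 nM) from L3MBTL1 (50 nM) was measured by AlphaScreen after a 30 min room-temperature compound incubation; cefsulodin titration served as intraplate control.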
PI5P4Ka inh – qHTS for Inhibitors of phosphatidylinositol 5-phosphate 4-kinase (PI5P4K). AID 652105, 2013. PI5P4Kalpha enzyme, ADP-Glo luminescence, 60 min; active compounds read low. actives 1.2% (n = 330,000). max response, %. Phosphatidylinositol 5-phosphate 4-kinase type-2 alpha (Homo sapiens), P48426; active means max response of -50% or lower; inconclusive means between -30% and -50%; inactive means -30% or higher; further: value at the top dose of about 77 µM
Target sequence (P48426 whole entry, looked up): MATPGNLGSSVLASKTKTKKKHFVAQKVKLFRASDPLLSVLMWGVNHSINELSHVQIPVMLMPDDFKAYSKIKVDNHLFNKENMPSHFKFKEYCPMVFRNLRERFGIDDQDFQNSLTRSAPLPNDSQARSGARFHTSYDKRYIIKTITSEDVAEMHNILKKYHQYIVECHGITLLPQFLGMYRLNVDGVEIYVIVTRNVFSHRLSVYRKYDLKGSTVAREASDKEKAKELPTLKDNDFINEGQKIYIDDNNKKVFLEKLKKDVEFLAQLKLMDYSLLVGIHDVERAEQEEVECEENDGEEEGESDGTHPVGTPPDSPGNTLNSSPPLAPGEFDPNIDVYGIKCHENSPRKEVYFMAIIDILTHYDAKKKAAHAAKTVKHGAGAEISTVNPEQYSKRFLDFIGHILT
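PI5P4Kalpha ADP-Glo assay; 5 microM ATP final; 60 min RT reaction; HEPES pH 7.4/EGTA/CHAPS, 5% DMSO; controls lacking substrate or enzyme; luminescent end-point.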
JMJD2A Tudor inh – qHTS Assay for Inhibitors of JMJD2A-Tudor Domain. Lysine-specific demethylase 4A (Homo sapiens), O75164. AlphaScreen JMJD2A-Tudor / H3K4me3 peptide binding. Potency, µM (titrated, usually from 114 µM), most hits filed as inhibitors. actives 4.4% (n = 390,000). AID 504339, 2011; further: nearly all actives have a fitted effect of over 50% in size
JMJD2E inh – Confirmation qHTS Assay for Inhibitors of Human Jumonji Domain Containing 2E (JMJD2E); shares compounds with JMJD2A Tudor inh; Recombinant JMJD2E, FDH-coupled NADH fluorescence (FDH is formaldehyde dehydrogenase); Potency, µM (highest dose often 56.8 µM), usual class: inhibitors; actives 93% (n = 140)
FDH counter – Counterscreen for JMJD2E Inhibitors: qHTS Assay for Inhibitors of Formaldehyde Dehydrogenase (FDH); FDH enzyme assay, NADH fluorescence kinetic; Potency, µM (top dose mostly 56.7 µM), actives largely listed as inhibitors; shares compounds with JMJD2A Tudor inh; actives 10% (n = 140)
G9a inh-2 – qHTS Assay for Inhibitors of Histone Lysine Methyltransferase G9a: Hit Confirmation | shares compounds with JMJD2A Tudor inh | AID 588344, 2011 | Potency, µM, actives largely listed as inhibitors | G9a H3K9 monomethylation, AlphaScreen, 2 h | actives 89% (n = 370); further: nearly all actives have a fitted effect of over 65% in size
RGS4 confirm – qHTS for Inhibitors of Regulator of G Protein Signaling(RGS) 4: Hit Validation. actives 80% (n = 25). Potency, µM, actives largely listed as inhibitors. shares compounds with JMJD2A Tudor inh. RGS4 GAP activity, Transcreener GDP fluorescence polarization
ADP-Glo interf – qHTS for Inhibitors of PI5P4K: ADP-Glo counter assay; shares compounds with PI5P4Ka inh; ADP-Glo detection counter-screen, luciferase luminescence, no enzyme; Potency, µM (titrated, usually from 76.9 µM), most hits filed as inhibitors; 1,100 tested, under 10 active; AID 743285, 2014
A number is an active result; [ ] = dose if it differs, or a comment. Unless noted, the call rests on the fitted dose curve; in most records, active means well fitted curve in the direction sought with a large enough effect; inconclusive means small, poorly fitted or top-dose-only effect, or another doubt; inactive means no such curve, though single readings can be large; an effect the other way counts as inactive or inconclusive.

For O=C(Nc1ccc(O)c2c(=O)cc(-c3ccccc3Cl)oc12)c1ccc(Cl)c(Cl)c1 the results were HP1b chromo inh inactive, G9a inh-1 inactive[12.7 µM], BAZ2B block inactive, PI5P4Ka inh inactive, JMJD2A Tudor inh inactive and ADP-Glo interf inactive.
For Cc1nn2c(=O)[nH]cnc2c1Cl the results were PI5P4Ka inh -59 and ADP-Glo interf inactive.
CCOC(=O)C1CCCN(C(=O)c2cc(-c3ccco3)nc3ccccc23)C1 (centres undefined) was read as HP1b chromo inh 40µM, L3MBTL1 block 3.5µM, PI5P4Ka inh -85, JMJD2A Tudor inh 14µM, RGS4 confirm 27 and ADP-Glo interf inactive.
Screening Cc1cccc(N2CCN(C(=S)c3ccccc3)CC2)c1 returned HP1b chromo inh inactive, G9a inh-1 inconclusive, BAZ2B block inactive, L3MBTL1 block inactive, PI5P4Ka inh inactive and JMJD2A Tudor inh inactive.
O=C(Cc1ccccc1)Nc1sc2c(c1C(=O)Nc1ccc(Cl)cc1)CCCC2 was read as HP1b chromo inh inconclusive, G9a inh-1 0.32µM, BAZ2B block inconclusive, JMJD2A Tudor inh inconclusive and G9a inh-2 1.8.
For COc1ccc(-c2nnn(CC(=O)N(CC(=O)NC3CCCC3)c3ccccc3)n2)cc1OC the results were HP1b chromo inh inactive, G9a inh-1 inactive, BAZ2B block inactive, L3MBTL1 block inactive, PI5P4Ka inh -51, JMJD2A Tudor inh 18µM and ADP-Glo interf inactive.
`Cc1ccc(C2C(C(=O)O)c3ccccc3C(=O)N2C)c(C)c1` (centres undefined) gave HP1b chromo inh inactive, G9a inh-1 inactive, BAZ2B block inactive, L3MBTL1 block inactive, PI5P4Ka inh inactive and JMJD2A Tudor inh inactive.
For Cc1cc(-c2csc(N)n2)c(C)n1CCC(C)C the results were HP1b chromo inh inactive, G9a inh-1 10µM, BAZ2B block inconclusive, PI5P4Ka inh -64, JMJD2A Tudor inh 50µM and ADP-Glo interf inactive.
For O=C(Nc1cccc([N+](=O)[O-])c1)Nc1ccc2c(c1)CCC2 the results were HP1b chromo inh inactive, G9a inh-1 inactive, BAZ2B block inactive, PI5P4Ka inh inactive and JMJD2A Tudor inh inactive.
COc1ccc(-n2c(=O)c(-c3ccc(F)cc3)nc3cncnc32)cc1 was read as G9a inh-1 inactive[0.501 µM].
Cc1ccc([N+](=O)[O-])cc1NC(=O)CCSc1ccc(Cl)cc1 was read as HP1b chromo inh inactive, G9a inh-1 inactive, BAZ2B block inactive, L3MBTL1 block inactive, PI5P4Ka inh -70, JMJD2A Tudor inh inactive and ADP-Glo interf inactive.
For Cc1nn(-c2cc(N3CCCCCC3)ccc2[N+](=O)[O-])c(=O)c2ccccc12 the results were HP1b chromo inh inactive, G9a inh-1 inactive, BAZ2B block inactive, L3MBTL1 block inactive and JMJD2A Tudor inh inconclusive.
`O=C(O)c1cccc(N2C(=O)CCC2=O)c1` gave BAZ2B block inactive.
Screening COc1cccc(C(=O)NCc2cn3ccccc3n2)c1 returned HP1b chromo inh inactive, G9a inh-1 inconclusive, BAZ2B block inactive and JMJD2A Tudor inh inconclusive.
For Cc1ccc(CNC(=O)CSc2ncccn2)cc1 the results were HP1b chromo inh inactive, G9a inh-1 inconclusive, BAZ2B block inactive, L3MBTL1 block inactive[11.4 µM], PI5P4Ka inh inconclusive, JMJD2A Tudor inh inactive, G9a inh-2 22 and ADP-Glo interf inactive.
For COc1cccc(CNC(=O)COC(=O)c2c(C)nn(-c3ccccc3)c2Cl)c1 the results were HP1b chromo inh inactive, G9a inh-1 inconclusive, BAZ2B block inconclusive, L3MBTL1 block inconclusive, PI5P4Ka inh -59, JMJD2A Tudor inh inactive and ADP-Glo interf inactive.
`Cc1cccc(S(=O)(=O)NC(=O)C2(C)CCN2C(=O)Cc2cc(F)ccc2F)c1` (centres undefined) gave PI5P4Ka inh -73 and ADP-Glo interf inactive.
For Cc1ccc(N2C(=O)CC(Sc3ncn[nH]3)C2=O)cc1C (centres undefined) the results were HP1b chromo inh inactive, G9a inh-1 2µM, BAZ2B block inconclusive, L3MBTL1 block inactive, PI5P4Ka inh inactive, JMJD2A Tudor inh 10µM, JMJD2E inh 7.1µM and FDH counter 0.22µM.
O=C(c1ccc2c(c1)CCN2S(=O)(=O)c1ccc(Cl)cc1)N1CCN(c2ccccc2)CC1 was read as HP1b chromo inh inactive, G9a inh-1 inconclusive, BAZ2B block inconclusive and JMJD2A Tudor inh inactive.
